Compound activity as filed in PubChem.
TDP1 cell noCPT = qHTS for Inhibitors of human tyrosyl-DNA phosphodiesterase 1 (TDP1): qHTS in cells in absence of CPT. 420,000 tested, 15% active. Potency, µM (titrated, usually from 46.2 µM), for inactives: top-dose activity change, negative = growth inhibition, actives largely listed as inhibitors. DT40 Tdp1-/- hTDP1 cells, no CPT, ATP luminescence, 48 h. AID 686978, 2013; note: % is set by controls: 0 for no effect and ±100 for the full control effect; nearly all actives have a fitted effect of over 55% in size
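A cellular qHTS used chicken DT40 cells lacking endogenous Tdp1 but carrying stably transfected human TDP1. Compounds were applied without camptothecin, and cell growth kinetics were judged by ATP-dependent luminescence after ≥48 hr.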
DT40 TDP1 CPT = qHTS for Inhibitors of human tyrosyl-DNA phosphodiesterase 1 (TDP1): qHTS in cells in presence of CPT. chicken DT40 Tdp1-/-;hTDP1 cells + 20 nM CPT, ATP luminescence, 48 h. Potency, µM (top dose mostly 46.2 µM), inactives show at the top dose activity change, negative = growth inhibition, hits mostly inhibitors. 420,000 tested, 12% active; note: % is set by controls: 0 for no effect and ±100 for the full control effect; nearly all actives have a fitted effect of over 55% in size
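Chicken DT40 Tdp1-/- cells complemented with human TDP1, 400 cells/well, exposed to compounds plus 20 nM camptothecin for at least 48 h at 37 C; viability read as ATP content by CellTiter-Glo luminescence.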
ATXN2 expr inh = Primary qHTS for Inhibitors of ATXN expression | HEK-293 ATXN2-luciferase reporter, luminescence, 24 h | Potency, µM (series often up to 57 µM), inactives show top-dose activity change, negative = inhibition, usual class: inhibitors | 360,000 tested, 0.72% active | AID 1745845, 2022; note: % is set by controls: 0 for no effect and ±100 for the full control effect; nearly all actives have a fitted effect of over 55% in size
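ATXN2-luciferase reporter cells (luciferase flanked by upstream and downstream ATXN2 gene portions) were treated 24 h at 37 °C with compounds at up to 57 uM. SteadyGlo luminescence gave expression; GF-AFC fluorescence gave viability.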
HepG2 tox = qHTS for Inhibitors of TGF-b: Cytotox Counterscreen; Potency, µM (series often up to 46.1 µM), for the others: top-dose activity change, negative = cytotoxicity, most hits filed as cytotoxic; 410,000 tested, 0.76% active; HepG2 CAGA-GFP viability, ATP luminescence, 18 h
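CellTiter-Glo luminescence gave cytotoxicity after 18 hours at 37 degrees C. The cells were HepG2 CAGA-GFP in 1% FBS DMEM, stimulated with 500 pg/mL TGF-beta after compound addition. %Activity was normalised to no-cell wells (complete cell-killing) and DMSO (no toxicity), and curves were fitted and classified.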
ATXN viability = Viability Counterscreen for Primary qHTS for Inhibitors of ATXN expression; S2 cells (HEK-293 line with an ATXN2-luciferase reporter) viability, CellTiter-Fluor protease fluorescence, 24 h; Potency, µM (top dose mostly 56.7 µM), actives largely listed as cytotoxic; 400,000 tested, 0.49% active; AID 651635, 2014; note: nearly all actives have a fitted effect of over 40% in size
TGFb SMAD3 inh = qHTS for Inhibitors of TGF-b | 410,000 tested, 1.2% active | AID 588855, 2011 | HepG2 CAGA-GFP TGF-b/SMAD3 reporter, GFP fluorescence, 18 h; TGF-beta stimulated, 500 pg/mL final | Potency, µM (highest dose often 46.1 µM), for inactives: at the top dose activity, negative = inhibition, actives largely listed as inhibitors; note: % is set by controls: 0 for no effect and ±100 for the full control effect; nearly all actives have a fitted effect of over 65% in size
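Per well, imaged GFP fluorescence of HEPG2 CAGA-GFP cells gives the signal; cells get compound, then TGF-beta (500 pg/mL final), 18 h at 37 degrees C; %Activity versus -TGF-beta and +DMSO controls.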
Starred values were filed as active, the others as inactive; i = inactive; ? = inconclusive; / = not tested or not shown. Compounds with a hit are over-represented: about 17% of the library has one in this group of screens. Calls come from the whole dose curve; as a rule, active = well fitted curve in the direction sought with a large enough effect; inconclusive = small, poorly fitted or top-dose-only effect, or another doubt; inactive = no such curve, though single readings can be large; an effect the other way counts as inactive or inconclusive. Potency is the fitted concentration of half-maximal effect.

SMILES	TDP1 cell noCPT	DT40 TDP1 CPT	ATXN2 expr inh	HepG2 tox	ATXN viability	TGFb SMAD3 inh
CCCN(CCC)c1nc(N)nc(C#N)n1	17.8µM*	?	/	-12.7%	/	-9.9%
CCOC(=O)N/N=C/c1ccc(N(CC)CC)cc1O	5.8µM*	8.2µM*	14.8%	-3.1%	i	-1.5%
O=C(NCc1ccc(Cl)cc1)C1CCCN(S(=O)(=O)c2cnc[nH]2)C1 (configuration not stated)	-7.7%	7.2%	7.6%	-3.0%	i	5.7%
C/C(Cl)=C\Cn1c(O)c(N=NC(N)=S)c2cc(Br)ccc21	1.64µM*	1.3µM*	?	-65.4%	?	?
CCN(CC)S(=O)(=O)c1ccc2oc(Nc3ccc4c(c3)OCCO4)nc2c1	23.1µM*	16.4µM*	2.7%	-17.9%	i	-12.4%
COc1ccc([C@H]2/C=C\CN(C(=O)C3CC3)[C@@H](C)C(=O)N2Cc2ccc(F)cc2)cc1	11.6µM*	23.1µM*	-7.0%	-21.0%	?	-13.2%
CCOc1ccc(OCc2ccc(C(=O)NN=Cc3ccc[nH]3)cc2)cc1	-11.4%	-11.2%	?	-17.4%	?	-19.9%
CCC1CCc2c(sc(NC(=O)C3c4ccccc4Oc4ccccc43)c2C(=O)OC)C1 (configuration not stated)	10.3µM*	?	4.0%	-22.5%	i	-24.6%
CCc1nc2ccc(C(=O)N3CCN(C)CC3)cn2c1N(C)CCCc1ccccc1	?	?	0.5%	-11.1%	i	-4.1%
Cc1cccc(N2CCN(S(=O)(=O)c3ccc4c(c3)C(C)(C)C(=O)N4C)CC2)c1C	?	?	?	-23.5%	i	-25.3%
O=C(CSc1nc(=O)n(Cc2ccco2)c2c1CCC2)NCc1ccccc1	-26.4%	-24.3%	-3.7%	1.7%	i	-28.4%
C/C(=N\NC(=O)c1ccccc1O)c1cccs1	23.1µM*	-12.4%	?	-43.5%	i	?
COc1cccc(/C=N/NC(=O)C(=O)N2CCCCCC2)c1O	?	?	-33.3%	-25.7%	i	-11.4%
Oc1ccc(-c2csc(-c3cccnc3)n2)c(O)c1	?	?	-13.1%	1.6%	i	0.0%
COc1ccc(NC(=O)c2cc(S(=O)(=O)N3CCc4ccccc43)cn2C)cc1	?	10.3µM*	-0.1%	-12.5%	i	-6.0%
CCC(=O)N1c2nc(-c3ccco3)nn2C2(CCCCC2)[C@@H]2CCCC[C@@H]21	?	?	/	-20.7%	/	-29.0%
O=c1c2ccccc2nc2ccc(NCc3ccco3)nn12	?	?	168.5%	-3.9%	i	5.0%
CCOC(=O)C1CCCN(Cc2nc(N)nc(Nc3ccc(Cl)cc3)n2)C1 (configuration not stated)	16.4µM*	?	-5.2%	-0.1%	i	14.6%
O=C(Nc1cccc(Cl)c1)c1ccc(=O)[nH]n1	-2.9%	10.7%	26.4%	8.6%	i	3.2%
COc1ccc(S(=O)(=O)N(CC(=O)N2CCOCC2)c2cc(Cl)ccc2OC)cc1OC	-12.3%	-17.8%	1.7%	-9.7%	i	3.8%
O=C(Nc1nc(-c2ccccn2)cs1)c1cccc(S(=O)(=O)N2CCOCC2)c1	2.91µM*	4.11µM*	/	-36.7%	?	-24.6%
COc1ccc(Cn2c(CO)cnc2SCc2ccccc2C)cc1	?	?	42.0%	-34.7%	i	-24.2%
O=C(/C=C/c1ccccc1Br)c1ccc2c(c1)OCO2	23.1µM*	20.6µM*	3.0%	-39.9%	i	?
CCCNC(=O)C1(C)CCN(C(=O)c2cccnc2Oc2ccccc2)C1 (configuration not stated)	-11.5%	-9.5%	-2.3%	-0.9%	i	5.3%
CCC1CN(S(=O)(=O)c2cc(-c3cc(C)no3)ccc2OC)c2cc(C)ccc2O1 (configuration not stated)	23.1µM*	18.4µM*	13.6%	3.5%	i	-8.1%
SMILES	TDP1 cell noCPT	DT40 TDP1 CPT	ATXN2 expr inh	HepG2 tox	ATXN viability	TGFb SMAD3 inh
CCC(=O)N1c2ccccc2CC1C(=O)NCCc1ccccc1OC (configuration not stated)	?	?	2.1%	-14.0%	i	-5.0%
Cc1csc(N(C)C(=O)CSc2nnc(COc3cccc4ccccc34)o2)n1	5.8µM*	5.8µM*	?	-8.4%	i	?
CCOC(=O)C1CCN(C(=O)Nc2cc(Cl)cc(Cl)c2)CC1	?	18.4µM*	-0.6%	-66.1%	i	-9.7%
CC(=O)N1CCN(S(=O)(=O)c2cccc(C(=O)NNC(=O)COc3ccc(Cl)cc3C)c2)CC1	-13.6%	2.1%	10.7%	-3.9%	i	3.0%
Cc1ccc2c(c1)cc(CN(Cc1ccco1)S(=O)(=O)c1ccccc1)c1nnnn12	20.6µM*	13µM*	-15.7%	-12.9%	i	7.7%
COc1ccc(-n2nc([N+](=O)[O-])c(=NCCCN3CCCC3=O)n2O)cc1	?	?	/	-10.4%	i	?
COc1cccc(C(NC(C)=O)c2nc(-c3cccc(O)c3)cs2)c1 (configuration not stated)	18.4µM*	23.1µM*	0.7%	-2.7%	i	4.5%
c1ccc2c(C[C@@H]3CNCCN3CC3CCCCC3)cccc2c1	16.4µM*	14.6µM*	?	-84.7%	?	?
CCS(=O)(=O)c1ccc(C(=O)Nc2ccccc2)c(Cl)c1Cl	?	?	2.0%	-2.0%	i	0.0%
COc1ccc(C(=O)NNC(=S)NC(=O)c2cccc([N+](=O)[O-])c2)cc1	18.4µM*	?	-28.7%	-24.4%	i	-14.9%
CCOc1ccc(N(CC(=O)NC2CCCCC2)C(=O)CCCC(=O)Nc2ccccn2)cc1	-5.9%	8.0%	-19.9%	1.4%	i	-2.6%
CC(=O)c1cc(-c2ccc(F)cc2)n(CCC(=O)Nc2nc3ccc(C)cc3s2)c1C	16.4µM*	25.9µM*	/	-22.2%	/	0.0%
CCN(C(=O)Cc1ccc(Br)cc1)C1CCCCC1	?	20.6µM*	0.9%	7.8%	i	17.4%
CC(=O)N1CCc2cc(Br)cc(S(=O)(=O)N3CCN(c4cc(C)ccc4C)CC3)c21	4.1%	7.1%	4.2%	-3.0%	i	-1.8%
Cc1nnc(N2CCC(C(=O)NCc3cccc(Cl)c3)CC2)c2nn(-c3ccccc3)c(C)c12	?	?	?	-72.8%	?	11.2µM*
